This is an account of results in PubChem BioAssay AID1875 (Broad Institute, 2009).

The structures appear in SMILES notation. The whole screen tested about 300,000 compounds, of which about 65 (0.02%) were called active.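 Rule for the calls: active = lowest replicate activity score at least 50, where 100 means six control SD above control mean; inconclusive = lowest score under 50 but half or more replicates reach 50; inactive = the rest.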 The entries come from a sample that favours actives as a whole.

This assay is described as follows: polyadenylation inhibitors in yeast reporter cells, primary screen, luminescence, S. cerevisiae (AID 1875).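 Note: yeast exposed to compound for 9 h at 30 °C; higher score means more reporter readthrough which indicates perturbed polyadenylation.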 As to conditions: S. cerevisiae SKY197-pL101 polyadenylation reporter, beta-gal luminescence; at 12 µM; stronger effect = higher value; efflux-impaired pdr1/pdr3 knockout yeast; score 100 = 6 SD above DMSO.
For `CC1C(=O)NC(=O)C1c1ccccc1` (configuration not stated), the activity score was -10.6% (inactive). On to `CC1CCN(CCCn2c(SCC(=O)NC3CCCC3)nc3ccccc3c2=O)CC1`, for which the activity score is -3.59% (inactive). In the case of `Cc1ccc2nsnc2c1S(=O)(=O)N1CCCC1C(=O)O` (configuration not stated) it was 12.1% (inactive). In the case of `COc1cc(NS(=O)(=O)c2ccc(NC(=O)c3ccc([N+](=O)[O-])cc3)cc2)ncn1`, the activity score is -0.0482% (inactive). As to `COc1ccc(NC(=O)C/C(C)=N/NC(=O)c2cnccn2)cc1Cl`, the activity score was 4.46% (inactive). To `Cc1ccc(C(=O)NC2CCCC(C)C2C)cc1S(=O)(=O)N1CCCCC1` (configuration not stated) belongs 0.169% (inactive); to `Cc1ccc(NC(=O)c2sc3nc(N)c(C#N)cc3c2N)cc1`, 55.3% (active); to `O=C1CSc2ccc(S(=O)(=O)NCc3ccccc3)cc2N1`, 3.02% (inactive). For `CC(=O)NC(Cc1ccc(F)c(F)c1)C(=O)NC1CCN(c2nnnn2-c2ccccc2)CC1` (configuration not stated), the activity score is -5.96% (inactive). As to `COCc1[nH][nH]c(=O)c1C=Nc1ccc(F)cc1F`, the activity score is -2.51% (inactive). Take `C/C(CC(=O)Nc1ccc(N(C)C)cc1)=N\NC(=O)c1ccccc1F`: the activity score is -2.05% (inactive). For `O=C(CCCCCn1c(=S)[nH]c2ccsc2c1=O)NC1CCCCC1`, the activity score is -14.5% (inactive).

Consider `COc1cc(/C=C/C(=O)OCC(=O)NC(=O)NCc2ccccc2)ccc1OCC#N`, for which the activity score was -0.558% (inactive). To `NC(N)=Nc1nc2ccc(Br)cc2c(=O)[nH]1` belongs 11.2% (inactive); to `CC(C)C1Nc2c(C(=O)O)cccc2C(Nc2ccccc2C(=O)O)C1(C)C` (configuration not stated), 12.3% (inactive). To `N/C(=N\S(=O)(=O)c1cc(C(F)(F)F)cc(C(F)(F)F)c1)c1cccs1` belongs 23.1% (inactive); to `CC(=O)Nc1ccc(NC(=O)[C@@H](NC(=O)c2cccc(C)c2)C(C)C)cc1`, -9.42% (inactive); to `COc1ccccc1OCc1ccc(C(=O)NC(C)c2ccccc2)o1` (configuration not stated), 9.72% (inactive). On to `CC(C)(C)N(Cc1ccccc1)C(=O)COC(=O)CCc1c[nH]c2ccccc12`, for which the activity score is 9.29% (inactive). In the case of `O=[N+]([O-])c1cc(C(F)(F)F)ccc1NCCc1ccncc1` it was -17.4% (inactive); in that of `COc1ccc(N2CCN(CCNC(=O)Nc3cc(Cl)ccc3Cl)CC2)cc1`, -1.83% (inactive); in that of `Cc1ccc2nc(SCC(=O)Nc3cccc4ccccc34)nc(=O)n2c1`, -16.5% (inactive). To `Cc1ccc(C(=O)N/C(=C\c2cn(C)c3ccccc23)C(=O)N2CCN(C)CC2)cc1` belongs -4.13% (inactive); to `CCN1C(=O)N[C@@H](CCc2ccccc2)C(C(=O)OC)=C1C`, -17.2% (inactive). Regarding `Cc1ccc(NN=Nc2nc3c([nH]2)c(=O)n(C)c(=O)n3C)cc1`, the activity score was 15.9% (inactive). To `O=C(c1[nH]ncc1-c1ccc(Cl)cc1)C1CO1` (configuration not stated) belongs 19.5% (inactive); to `NC(=O)c1oc2ccccc2c1NC(=O)CS(=O)(=O)c1ccccc1`, 13.3% (inactive).

As for `Cc1ccc(N(Cc2cc(=O)[nH]c3ccccc23)C(=O)CCl)cc1`, the activity score was 29.9% (inactive).

`CCOC(=O)c1nn(-c2ccccc2F)c2nc(Nc3ccccc3)cc(=O)n12`: the activity score was -12.8% (inactive). For `COc1ccccc1N1CCN(C(=O)c2cc(=O)c3cc(C)cc(C)c3o2)CC1`, the activity score was -11.1% (inactive). As to `Cc1ccc(Cl)cc1N1CCN(C(=O)c2cccc3c(=O)c(C)c(-c4ccccc4)oc23)CC1`, the activity score is 5.32% (inactive). As to `COc1ccc(C2Nc3ccccc3C(=O)N2c2ccc(Cl)cc2)cc1Cn1cc([N+](=O)[O-])cn1` (configuration not stated), the activity score was -9.63% (inactive). Take `Cc1ccc(NC(=O)c2cc3ccccc3o2)cc1`: the activity score was -13.9% (inactive). Consider `O=C(O)Cn1c(Cc2ccccc2)nc2ccccc21`, for which the activity score was -5.1% (inactive). Turning to `CC(/C=C/C1(O)C(C)CC(=O)CC1(C)C)OC1OC(CO)C(O)C(O)C1O` (configuration not stated), the activity score was 14.6% (inactive).

Consider `Cc1ccn2c(=O)nc(SCC(=O)NCc3ccc4c(c3)OCO4)nc2c1`, for which the activity score was 17.3% (inactive).

As to `O=C(C1CCN(c2nnc(-n3cccc3)s2)CC1)N1CCc2ccccc2C1`, the activity score is 9.11% (inactive). To `CC1(C)CCSC(/C=C/c2ccccc2)=N1` belongs 6.99% (inactive); to `CCn1cc(CN2CCC(C(=O)Nc3cccc(-c4cccc(Cl)c4)c3)CC2)c(C)n1`, 3.2% (inactive). Take `O=C1N(Cc2ccc3c(c2)OCO3)c2ccccc2C1(O)c1c[nH]c2ccccc12` (configuration not stated): the activity score was -1.62% (inactive). For `COC(=O)c1ccccc1NC(=O)C1CCN(C(=O)N2CCOc3ccccc32)CC1`, the activity score was 8.38% (inactive). In the case of `COc1ccc(CNC(=O)c2ccc(Br)s2)cc1OC`, the activity score was 6.38% (inactive). Regarding `COc1ccc(/C=C2\SC(=S)N(CCC(=O)Nc3ccccn3)C2=O)cc1OC`, the activity score was 14.3% (inactive). As to `CN(C)C(=O)c1ccc(NC(=O)c2ccccc2-c2ccccc2)cc1`, the activity score is -1.15% (inactive). Take `COc1cccc2cc(C(C)N(CCCN3CCOCC3)C(=O)Nc3ccc(Cl)cc3)oc12` (configuration not stated): the activity score is -8.58% (inactive). To `COc1ccc(CCN(C)C(=O)C23CC4CC(CC(Cl)(C4)C2)C3)cc1OC` belongs 5.22% (inactive). Consider `CC(=O)N1C(=O)/C(=C2\SC(=S)N(NC(=O)c3ccc(O)cc3)C2=O)c2ccccc21`, for which the activity score is -6.71% (inactive).

With `Cc1ccc(CS(=O)(=O)CCC(=O)NCc2ccc(F)cc2)cc1`, the activity score is -0.106% (inactive).

For `Cc1ccc(S(=O)(=O)C2C(=O)NC3(C)CC2c2ccccc2O3)cc1` (configuration not stated), the activity score is 1.24% (inactive). For `Cc1ccc(NC(=O)C(C)c2cccc(C(=O)c3ccccc3)c2)cc1` (configuration not stated), the activity score is -5.58% (inactive).

For the molecule `COc1cc(CNc2ncn[nH]2)ccc1OCc1ccccc1C`, the activity score was 5.71% (inactive). Regarding `CC(C)c1ccc(NC(=O)[C@@H](NC(=O)N2CC(=O)Nc3ccccc32)C(C)C)cc1`, the activity score was 8.86% (inactive). In the case of `Cc1ccc(NC(=O)CSCC(=O)Nc2sccc2C#N)cc1` it was 11.2% (inactive). As for `COc1ccc2c(c1)N(C)/C(=C1/SC(=S)N(NC(C)=O)C1=O)S2`, the activity score is -0.22% (inactive). On to `COc1cccc(NC(=O)Cn2c3ccc(F)cc3c3nc4n(c(=O)c32)CCS4)c1`, for which the activity score was -13.2% (inactive). To `COc1cccc(COC(=O)C2CCN(S(=O)(=O)c3ccc(Cl)cc3)CC2)c1OC` belongs 10.3% (inactive). To `Brc1ccccc1/C=N/Nc1nc2ccccc2o1` belongs -16.6% (inactive).

As to `O=C(COc1coc(CN2CCN(c3ccccc3)CC2)cc1=O)N1CCc2ccccc21`, the activity score was -4.04% (inactive). As for `CCCOc1ccc(-c2c(C(=O)N/N=C/c3ccco3)nnn2-c2nonc2N)cc1`, the activity score was -8.58% (inactive). With `COc1cc(/C=C2/SC(=S)N(Cc3ccccc3)C2=O)cc(OC)c1O`, the activity score was 425% (active).

Turning to `O=C(NCCc1ccccc1)C1CCC(Cn2c(=O)c3ccccc3n(Cc3cccnc3)c2=O)CC1` (configuration not stated), the activity score is -5.99% (inactive). To `COc1ccc(-n2c(O)c(C=NCC(c3ccco3)N3CCCC3)c3ccccc3c2=O)cc1OC` (configuration not stated) belongs 6.18% (inactive); to `CCOC(=O)N1CCN(CC(=O)n2c(C)c(C)c3ccccc32)CC1`, -9.64% (inactive); to `CC(=O)Nc1cccc(OCC(=O)/C=C2\N(C)c3ccccc3C2(C)C)c1`, -11.1% (inactive). For `O=C(NCc1ccccc1)C1=C[C@@H](c2ccc(C(F)(F)F)cc2)C[C@@H](OCc2ccc(CO)cc2)O1`, the activity score is 4.63% (inactive). To `Cc1cc(C)c(OCC(=O)N(Cc2cccs2)C2CCS(=O)(=O)C2)c(C)c1` (configuration not stated) belongs 21.1% (inactive); to `CN(CCOc1ccccc1)Cc1nc2cc(Cl)ccc2c(=O)[nH]1`, 6.63% (inactive).

For `CSc1ncc(C(=O)Nc2ccc(C)cc2C)c(C)n1`, the activity score was 2.7% (inactive).

Regarding `CCc1c(C)nc2c(OC)cccc2c1Cl`, the activity score was -37.6% (inactive). With `CCOC(=O)CNC(=O)CSc1ccc2nnc(-c3cccnc3)n2n1`, the activity score is 7.59% (inactive). Turning to `COc1ccc2oc(=N)c(C(=O)Nc3ccc(Br)cc3)cc2c1`, the activity score is 0.299% (inactive). Consider `CCn1c(CC(=O)Nc2ccccc2C)nnc1SCC(=O)NC1=NCCS1`, for which the activity score is -11.9% (inactive). To `O=C(CCc1nnc(Cc2ccc3c(c2)OCO3)o1)NCCc1ccccc1Cl` belongs 6.46% (inactive). As to `Cc1c(S(=O)(=O)N2CC(C)CC(C)C2)c(=O)n(C)c(=O)n1C` (configuration not stated), the activity score was 11.6% (inactive). Consider `O=C(NC(=S)Nc1cccc2c(O)cccc12)c1cccc(Br)c1`, for which the activity score is -27% (inactive). `O=c1[nH]cnc(O)c1C(c1ccc(F)cc1)c1c(O)nc[nH]c1=O`: the activity score is -1.62% (inactive).

For `COc1cccc(C(=O)Nc2nnc(S(=O)(=O)N3CCOCC3)s2)c1`, the activity score was 16.5% (inactive). On to `COc1cccc(NC(=O)CC(c2ccc(OC(C)C)cc2)c2ccccc2OC)c1` (configuration not stated), for which the activity score is 10.2% (inactive).

In the case of `N#C/C=C\Oc1ccc(Cl)cc1N`, the activity score is -86.8% (inactive). For the molecule `COCCCNC(NC(=O)c1ccc(C)cc1)C(Cl)(Cl)Cl` (configuration not stated), the activity score is 8.69% (inactive). Take `Cn1cc(S(=O)(=O)NC(c2ccccc2)c2ccccc2)c(=O)n(C)c1=O`: the activity score is -1.67% (inactive). To `COc1ccc(C(=O)C2CCCN(C(=O)c3cc4nc(C)cc(C)n4n3)C2)cc1F` (configuration not stated) belongs 4.72% (inactive); to `CCN(CC)CC(=O)Nc1nn(-c2ccccc2)nc1C(N)=O`, 3.8% (inactive).

Take `COc1ccc(S(=O)(=O)c2c[nH]c(=S)[nH]c2=O)cc1Cl`: the activity score was 11.8% (inactive). In the case of `Cn1c(N)c(C(=O)COC(=O)/C=C/c2ccc(OC(F)F)cc2)c(=O)n(C)c1=O` it was 0.664% (inactive); in that of `Cc1ccc(CNC(=O)C2CCN(S(=O)(=O)c3ccc4nc5c(c(C(=O)O)c4c3)CC(C)CC5)CC2)cc1` (configuration not stated), -6.73% (inactive). Consider `CN(C)Cc1ccccc1C1(O)c2ccccc2CSc2ccccc21` (configuration not stated), for which the activity score is -2.69% (inactive).
